For eight compounds, growth results are on record in PubChem BioAssay (NCI).

Experiment in all cases: NCI-60 one-dose screen, 48 h (100 = growth as untreated, 0 = no growth, -100 = all killed)
Assay [1] concerns HCT-15 colon. Conditions: 10 µM unless noted.
Assay [2] concerns HT29 colon. Conditions: 10 µM unless noted.
In assay [3] the test system is SNB-75 CNS. Conditions: 10 µM unless noted.
For assay [4], the system named is SNB-19 CNS. To be noted: 10 µM unless noted.
In assay [5] the test system is U251 CNS. Conditions: 10 µM unless noted.
Assay [6] concerns PC-3 prostate. To be noted: 10 µM unless noted.
For assay [7], the system named is SK-MEL-5 melanoma. Conditions: 10 µM unless noted.
For assay [8], the system named is UACC-62 melanoma. To be noted: 10 µM unless noted.
In assay [9] the test system is LOX IMVI melanoma. Conditions: 10 µM unless noted.
For assay [10], the system named is SK-MEL-28 melanoma. Conditions: 10 µM unless noted.
Assay [11] deals with EKVX NSCLC. Conditions: 10 µM unless noted.
The subject of assay [12] is SN12C renal. To be noted: 10 µM unless noted.
The test system of assay [13] is UO-31 renal. Conditions: 10 µM unless noted.
Assay [14] deals with TK-10 renal. To be noted: 10 µM unless noted.
The subject of assay [15] is ACHN renal. Conditions: 10 µM unless noted.
For assay [16], the system named is CAKI-1 renal. Conditions: 10 µM unless noted.
Assay [17] concerns A498 renal. Conditions: 10 µM unless noted.
The test system of assay [18] is CCRF-CEM leukemia. To be noted: 10 µM unless noted.
Assay [19] relates to MOLT-4 leukemia. To be noted: 10 µM unless noted.
In assay [20] the test system is SK-MEL-2 melanoma. Conditions: 10 µM.

The structures appear in SMILES notation. Compounds without any hit were thinned out: in the full panel of roughly 83,000, 20% have a hit.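 Percent growth is the endpoint: 0 to 100 indicates growth inhibition (40 means 60% inhibition), 0 means no net growth, and negative values indicate cell death.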 Unmarked numbers belong to inactive results. Activity calls are given as the source filed them. How the source made its calls: active means growth percent below 10; inactive means the rest.

Regarding `NC1(c2ccc(-c3nc4ccn5c(=O)[nH]nc5c4cc3-c3ccccc3)cc2)CCC1`, the growth is 15.2% in assay [1]; -7.85% (active) in assay [2]; -8.24% (active) in assay [3]; 18.1% in assay [4]; -3.88% (active) in [5]; 21.3% in assay [6]. Moreover, the growth is -85.7% (active) in assay [7]; 47.5% in assay [8]; -57.6% (active) in assay [9]; -66.7% (active) in assay [10]; 40.6% in [11]; 50.9% in assay [12]. Moreover, the growth in [13] was 28.6%; in [14], 44.3%; in assay [15], 36.2%; in assay [16] it was 32.3%; in assay [17] it was -62.8% (active); in assay [18] it was 1.33% (active). Also, in assay [19], the growth was -13.2% (active).
Turning to `O=C1C=CC2(NN=C(c3ccccc3)N2c2ccc(Cl)cc2)c2cccc(O)c21` (configuration not stated), the growth in [1] was 18.7%; in assay [2], 73%; in assay [3], 33.1%; in assay [4], 34.8%; in [5] it was 18.1%; in assay [6], 39.1%. Besides, the growth was -70.2% (active) in assay [7]; -33.1% (active) in assay [8]; 2.09% (active) in assay [9]; 52.6% in assay [10]; 75.1% in [11]; 26.4% in [12]. The growth in [13] is 28.2%; in assay [14], 100%; in assay [15], 61.1%; in assay [16], 84%; in assay [17] it was 91.3%; in [18], 83.1%. The growth in [19] is 61.8%.
For the compound `Cc1ccc(NC(=O)c2ccc(CN3CCN(C)CC3)cc2)cc1Nc1nc(-c2cccnc2)cs1`, the growth in assay [1] was 16.1%; in assay [2], 6.04% (active); in [3] it was 64.8%; in [4], 46.3%; in assay [5], 6.69% (active); in assay [6], 35.9%. The growth is -0.29% (active) in assay [7]; 58.4% in [8]; -27.3% (active) in [9]; -10.3% (active) in [10]; 48.3% in assay [11]; 74% in assay [12]. Moreover, the growth is 82.9% in assay [13]; 88.3% in [14]; 48.3% in assay [15]; 78% in assay [16]; 64.8% in assay [17]; 11.8% in [18]. In addition, in assay [19], the growth was 5.98% (active).
Turning to `Clc1ccc(/C=C/c2cc(N3CCOCC3)c3cc(Cl)c(Cl)cc3n2)cc1`, the growth in [1] was 97.4%; in [2] it was 93.1%; in [3], 69.7%; in assay [4], 108%; in assay [5] it was 81.4%; in [6], 37.2%. Also, the growth in assay [7] was 93.9%; in assay [8], 98.6%; in assay [9] it was 99.6%; in assay [10] it was 105%; in assay [20], 104%; in assay [12], 20.1%. Also, the growth in [13] is 12.5%; in [14], 92.8%; in [15], 94.3%; in assay [16], 78.6%; in [17], 67.7%; in [18], 4.25% (active). Further, the growth in assay [19] was 1.45% (active).
On to `FC(F)c1nc2ccccc2n1-c1nc(N2CCOCC2)nc(N2CCOCC2)n1`, for which the growth in assay [1] was 9.28% (active); in assay [2] it was 2.81% (active); in assay [3], -48% (active); in assay [4] it was 10.5%; in assay [5], 4.05% (active); in assay [6], 7.59% (active). The growth was -41.8% (active) in assay [7]; -50% (active) in [8]; -17.9% (active) in assay [9]; -31% (active) in assay [10]; 2.75% (active) in assay [11]; 8.54% (active) in assay [12]. Also, the growth in [13] was -26.2% (active); in [14] it was -27.9% (active); in [15], -8.61% (active); in assay [16], -11% (active); in assay [17] it was -82.4% (active); in assay [18] it was 8.99% (active). In addition, the growth in assay [19] is 1.48% (active).
For the compound `COc1cc(OC)c(/C=C/S(=O)(=O)Cc2ccc(OC)c(NCC(=O)O)c2)c(OC)c1`, the growth in [1] is 11.8%; in [2], 0.285% (active); in assay [3], 18.2%; in assay [4], 29.4%; in [5] it was 11.4%; in [6] it was 21.9%. The growth was -12.1% (active) in [7]; 37.4% in [8]; 16% in assay [9]; 65.9% in assay [10]; 27.3% in assay [11]; 34% in [12]. Besides, the growth in assay [13] was 36.3%; in assay [14], 49.7%; in assay [15] it was 30.2%; in assay [16], 18.2%; in [17] it was -4.03% (active); in [18] it was 16.2%. Besides, the growth in assay [19] is 14.5%.
Regarding `Cc1cnc(Nc2ccc(OCCN3CCCC3)cc2)nc1Nc1cccc(S(=O)(=O)NC(C)(C)C)c1`, the growth was 5.6% (active) in assay [1]; -41.8% (active) in assay [2]; -97.9% (active) in assay [3]; 21.3% in assay [4]; 15.9% in assay [5]; 20% in assay [6]. The growth in assay [7] is -90.4% (active); in [8], -23.1% (active); in assay [9] it was -79.4% (active); in assay [10] it was -10.7% (active); in assay [11], 26.4%; in assay [12], 12.6%. Moreover, the growth in [13] is -96.3% (active); in assay [14], -40% (active); in [15] it was -40.8% (active); in assay [16] it was -88.3% (active); in assay [17] it was -95.3% (active); in assay [18], 1.67% (active). Also, in assay [19], the growth was 1.26% (active).
For `Cc1ccccc1N1C(c2ccccc2)=NNC12C=CC(=O)C=C2Cl` (configuration not stated), the growth is 108% in assay [1]; 96.2% in assay [2]; 96.3% in [3]; 106% in [4]; 94.2% in assay [5]; 96.2% in assay [6]. Besides, the growth in [7] was 115%; in assay [8], 98.1%; in [9], 98.7%; in assay [10], 101%; in assay [11], 111%; in assay [12] it was 96.3%. Further, the growth in [13] is 88.8%; in assay [14] it was 109%; in assay [15] it was 100%; in assay [16], 105%; in [17], 109%; in assay [18] it was 101%. Besides, the growth in assay [19] was 94.7%.
